Results: PubChem BioAssay AID1159580 (chemical genetic matrix, 2015)
Screen size: about 5,500 compounds; about 2,000 (36%) were called active. About 18% were inconclusive and are not listed. Rule as the data show it: active = normalized growth mostly below about 0.91 (no sharp cut-off); inconclusive = no clear call, values can overlap the other calls; inactive = mostly above about 0.92. The list shows a part of the results.

Assay: chemical genetic growth profiling, strain panel (AID 1159580);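 also: tested at 20 µM; growth read once vehicle control cultures reached saturation at 30 °C; 1 = growth at the plate median or of vehicle wells; lower values mean less growth of the strain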
Details: growth OD

Measured: normalized growth

COc1cc(OC)c2c3c1C(=O)c1c(OC)cc(C)c4c(OC)cc(c-3c14)C(C)(C)C2=O
inactive: S. cerevisiae deletion strains, locus YAL013W, strain DEP1, hits give low values 1.02 | S. cerevisiae deletion strains, locus YBR021W, strain FUR4, hits give low values 0.993 | S. cerevisiae deletion strains, locus YBR229C, strain ROT2, hits give low values 1.02 | S. cerevisiae deletion strains, locus YCL029C, strain bik1, hits give low values 0.993 | S. cerevisiae deletion strains, locus YDL035C, strain GPR1, hits give low values 0.99 | S. cerevisiae deletion strains, locus YDL074C, strain BRE1, hits give low values 0.991 | S. cerevisiae deletion strains, locus YDL101C, strain DUN1, hits give low values 1.01 | S. cerevisiae deletion strains, locus YDL134C, strain PPH21, hits give low values 1 | S. cerevisiae deletion strains, locus YDL185W, strain tfp1, hits give low values 0.991 | S. cerevisiae deletion strains, locus YDL192W, strain arf1, hits give low values 0.988 | S. cerevisiae deletion strains, locus YDR101C, strain arx1, hits give low values 0.971 | S. cerevisiae deletion strains, locus YDR150W, strain NUM1, hits give low values 1.01 | S. cerevisiae deletion strains, locus YDR162C, strain NBP2, hits give low values 1.03 | S. cerevisiae deletion strains, locus YDR318W, strain mcm21, hits give low values 0.98 | S. cerevisiae deletion strains, locus YDR388W, hits give low values 0.989 | S. cerevisiae deletion strains, locus YDR502C, strain sam2, hits give low values 0.981 | S. cerevisiae deletion strains, locus YEL061C, strain CIN8, hits give low values 1.01 | S. cerevisiae deletion strains, locus YER110C, hits give low values 0.988 | S. cerevisiae deletion strains, locus YER155C, strain BEM2, hits give low values 1.01 | S. cerevisiae deletion strains, locus YER167W, strain BCK2, hits give low values 0.987 | S. cerevisiae deletion strains, locus YGL078C, strain dbp3, hits give low values 1 | S. cerevisiae deletion strains, locus YGL086W, strain mad1, hits give low values 0.968 | S. cerevisiae deletion strains, locus YGL248W, strain PDE1, hits give low values 1.01 | S. cerevisiae deletion strains, locus YGR078C, strain PAC10, hits give low values 1.01 | S. cerevisiae deletion strains, locus YGR135W, strain pre9, hits give low values 0.983 | S. cerevisiae deletion strains, locus YGR229C, strain SMI1, hits give low values 0.997 | S. cerevisiae deletion strains, locus YGR252W, strain gcn5, hits give low values 0.896 | S. cerevisiae deletion strains, locus YHR030C, strain SLT2, hits give low values 1.01 | S. cerevisiae deletion strains, locus YHR079C, strain IRE1 (second series), hits give low values 0.977 | S. cerevisiae deletion strains, locus YHR094C, strain hxt1, hits give low values 0.985 | S. cerevisiae deletion strains, locus YHR129C, strain ARP1, hits give low values 1.01 | S. cerevisiae deletion strains, locus YHR200W, strain rpn10, hits give low values 0.989 | S. cerevisiae deletion strains, locus YIL066C, strain RNR3, hits give low values 0.999 | S. cerevisiae deletion strains, locus YIL073C, strain SPO22, hits give low values 0.924 | S. cerevisiae deletion strains, locus YIL125W, strain kgd1, hits give low values 0.994 | S. cerevisiae deletion strains, locus YIR030C, strain dcg1, hits give low values 0.979 | S. cerevisiae deletion strains, locus YJL095W, strain BCK1, hits give low values 1.01 | S. cerevisiae deletion strains, locus YJL134W, strain LCB3, hits give low values 1 | S. cerevisiae deletion strains, locus YJL168C, strain set2, hits give low values 0.987 | S. cerevisiae deletion strains, locus YJL187C, strain SWE1 (second series), hits give low values 1.01 | S. cerevisiae deletion strains, locus YJR043C, strain POL32, hits give low values 0.993 | S. cerevisiae deletion strains, locus YJR075W, strain HOC1, hits give low values 0.988 | S. cerevisiae deletion strains, locus YKL009W, strain mrt4, hits give low values 0.979 | S. cerevisiae deletion strains, locus YKL068W, hits give low values 0.992 | S. cerevisiae deletion strains, locus YKL085W, strain MDH1 (second series), hits give low values 0.99 | S. cerevisiae deletion strains, locus YKL085W, strain MDH1, hits give low values 0.99 | S. cerevisiae deletion strains, locus YKL190W, strain CNB1, hits give low values 1 | S. cerevisiae deletion strains, locus YKR001C, strain vps1, hits give low values 0.973 | S. cerevisiae deletion strains, locus YLR039C, strain RIC1, hits give low values 1.01 | S. cerevisiae deletion strains, locus YLR058C, strain SHM2, hits give low values 1.01 | S. cerevisiae deletion strains, locus YLR102C, strain apc9, hits give low values 0.981 | S. cerevisiae deletion strains, locus YLR262C, strain YPT6, hits give low values 0.995 | S. cerevisiae deletion strains, locus YLR268W, strain sec22, hits give low values 0.973 | S. cerevisiae deletion strains, locus YLR330W, strain CHS5, hits give low values 1.02 | S. cerevisiae deletion strains, locus YLR342W, strain FKS1 (second series), hits give low values 0.967 | S. cerevisiae deletion strains, locus YLR371W, strain rom2, hits give low values 0.99 | S. cerevisiae deletion strains, locus YLR418C, strain cdc73, hits give low values 0.947 | S. cerevisiae deletion strains, locus YML016C, strain PPZ1, hits give low values 1.01 | S. cerevisiae deletion strains, locus YML032C, strain rad52, hits give low values 0.973 | S. cerevisiae deletion strains, locus YML124C, strain tub3, hits give low values 0.985 | S. cerevisiae deletion strains, locus YMR078C, strain ctf18, hits give low values 0.99 | S. cerevisiae deletion strains, locus YMR223W, strain ubp8, hits give low values 0.969 | S. cerevisiae deletion strains, locus YMR263W, strain SAP30, hits give low values 1.02 | S. cerevisiae deletion strains, locus YMR307W, strain GAS1, hits give low values 0.977 | S. cerevisiae deletion strains, locus YNL067W, strain RPL9B, hits give low values 1.01 | S. cerevisiae deletion strains, locus YNL128W, strain TEP1, hits give low values 1.02 | S. cerevisiae deletion strains, locus YNL153C, strain GIM3, hits give low values 1.02 | S. cerevisiae deletion strains, locus YNL233W, strain BNI4, hits give low values 1.01 | S. cerevisiae deletion strains, locus YNL250W, strain rad50, hits give low values 0.989 | S. cerevisiae deletion strains, locus YNL271C, strain bni1, hits give low values 0.994 | S. cerevisiae deletion strains, locus YNL298W, strain CLA4, hits give low values 0.99 | S. cerevisiae deletion strains, locus YNL307C, strain MCK1, hits give low values 0.95 | S. cerevisiae deletion strains, locus YNL322C, strain KRE1, hits give low values 1.01 | S. cerevisiae deletion strains, locus YNR052C, strain pop2, hits give low values 0.985 | S. cerevisiae deletion strains, locus YOL006C, strain TOP1, hits give low values 0.991 | S. cerevisiae deletion strains, locus YOL012C, strain htz1 1.08 | S. cerevisiae deletion strains, locus YOL147C, strain pex11, hits give low values 0.994 | S. cerevisiae deletion strains, locus YOR061W, strain CKA2, hits give low values 1 | S. cerevisiae deletion strains, locus YOR069W, strain VPS5, hits give low values 1 | S. cerevisiae deletion strains, locus YOR136W, strain idh2, hits give low values 0.987 | S. cerevisiae deletion strains, locus YOR144C, strain elg1, hits give low values 0.991 | S. cerevisiae deletion strains, locus YOR184W, strain ser1, hits give low values 0.952 | S. cerevisiae deletion strains, locus YOR316C, strain cot1, hits give low values 0.981 | S. cerevisiae deletion strains, locus YPL055C, strain LGE1, hits give low values 1.01 | S. cerevisiae deletion strains, locus YPL241C, strain CIN2, hits give low values 1.01 | S. cerevisiae deletion strains, locus YPR119W, strain clb2, hits give low values 0.988 | S. cerevisiae deletion strains, locus YPR141C, strain kar3, hits give low values 0.986 | S. cerevisiae deletion strains, locus YPR163C, strain tif3, hits give low values 0.989 | S. cerevisiae deletion strains, locus YPR167C, strain met16, hits give low values 0.981 | S. cerevisiae deletion strains, strain wtn01, hits give low values 0.95 | S. cerevisiae strains, strain wild type, hits give low values 1
